# Laboratory results taken from PubChem BioAssay (Tox21).
# “And” between values parts separate entries of the source, which are not always exact repeats. Equal entries are not always repeated. Results filed as inconclusive are left out. The source made the active and inactive calls. Unless noted, the call rests on the fitted dose curve; in most records, active means well fitted curve in the direction sought with a large enough effect in the repeat runs; inconclusive means weak or mixed curves; inactive means no such curve, though single readings can be large; an effect the other way counts as inactive or inconclusive.
# Assay: qHTS assay to identify small molecule agonists of the sonic hedgehog signaling (Shh) pathway - cell viability counter screen (AID 1259366); further: nearly all actives have a fitted effect of over 50% in size; further: potency means the concentration at half of the fitted maximal effect
# Conditions: NIH/3T3 Gli1-Luc viability, CellTiter-Fluor, 24 h; series mostly up to 92.4 µM; viability change, negative = cytotoxic: at the top concentration
# Procedure, shortened: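 Stable Gli1-Luc NIH/3T3 clone, 2,000 cells/well. Compound exposure 24hr at 37C. Read-out: CellTiter-Fluor fluorescence.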
# On the % scale 0 is the no-effect control and ±100 the full control effect.
SMILES,"viability change, negative = cytotoxic",Potency
Cc1cc(N)c(S(=O)(=O)O)cc1Cl,1.3% (inactive),
CCN(CC)CCNC(=O)c1c(C)[nH]c(/C=C2\C(=O)Nc3ccc(F)cc32)c1C,,5.96 µM (active)
CC(C)(C)c1ccc(C(=O)CCCN2CCC(OC(c3ccccc3)c3ccccc3)CC2)cc1,,26.6 µM (active)
O=c1cc(-c2ccc(O)cc2)oc2cc(O)cc(O)c12,,61.9 µM (active) and 38.6 µM (active)
CO[Si](CCCNc1ccccc1)(OC)OC,3.47% (inactive),
C=C(C)C(=O)OCC(O)COc1ccc(C(C)(C)c2ccc(OCC(O)COC(=O)C(=C)C)cc2)cc1 (centres undefined),1.68% (inactive),
CCCCCCCCCCCC[N+](C)(C)CCCCCCCCCCCC,,24.3 µM (active)
CCCCCCCC(=O)[O-].CCCCCCCC(=O)[O-].[Zn+2],3.01% [at 42.5 µM] (inactive),
C/C=C(\C)C(=O)OCc1ccccc1,1.07% (inactive),
CCN(C(=O)c1cc(C)cc(OC[C@H](C)Nc2ccncc2)c1)C(C)C,-4.61% [at 42.5 µM] (inactive),
O=C(O)c1c(Cl)cccc1Cl,1.56% (inactive),
CCN(C(=O)N(CC)c1ccccc1)c1ccccc1,-9.12% (inactive),
O=C(Nc1cccc(Cl)c1)OCC#CCCl,,27.3 µM (active)
CN(C)[C@@H]1C(=O)C(C(N)=O)=C(O)[C@@]2(O)C(=O)C3=C(O)c4c(O)cccc4C[C@H]3C[C@@H]12,14.6% [at 42.5 µM] (inactive),
CCCCCOC(=O)CCCC,1.63% (inactive),
C1CCCC1,1.95% (inactive),
CCCC/C=C/CCCCO,0.0482% (inactive),
Nc1c(Cl)cc(Cl)cc1Cl,-3.36% (inactive),
COc1cccc(N)c1,0.0511% (inactive),
OCCCCCCCCCCCCBr,-18.7% (inactive),
COc1cc(-c2ccc(N=C=O)c(OC)c2)ccc1N=C=O,0.415% [at 42.5 µM] (inactive),
CSc1cnc(C)cn1,2.04% [at 240 µM] (inactive),
Clc1ccccc1C(c1ccccc1)(c1ccccc1)n1ccnc1,,13.7 µM (active)
CC(C)CCCCCCCCCCCCCCC(=O)O,5.24% (inactive),
CCC(Cl)C(Cl)C(Cl)CC(Cl)C(Cl)C(C)Cl (centres undefined),5.72% (inactive),
O=C1c2ccccc2Cc2ccccc21,,6.91 µM (active)

# Assay: qHTS assay to identify small molecule antagonists of the sonic hedgehog signaling (Shh) pathway - cell viability counter screen (AID 1259367); further: nearly all actives have a fitted effect of over 55% in size; further: potency means the concentration at half of the fitted maximal effect
# Conditions: NIH/3T3 Gli1-Luc viability, CellTiter-Fluor, 24 h; series mostly up to 42.5 µM; viability change, negative = cytotoxic: at the top concentration
# Procedure, shortened: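 NIH/3T3-derived Gli1-Luc reporter cells (2,000 per well) rested 4 hr at 37 C, then received DMSO compounds plus conditioned medium. After 23 hr of treatment, CellTiter-Fluor was added for 1 hr at 37C and fluorescence read.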
SMILES,"viability change, negative = cytotoxic",Potency
O=C(OCC(COC(=O)c1ccccc1)(COC(=O)c1ccccc1)COC(=O)c1ccccc1)c1ccccc1,-10.5% [at 92.4 µM] (inactive),
Cc1cc(N)c(S(=O)(=O)O)cc1Cl,3.19% [at 92.4 µM] (inactive),
O=c1cc(-c2ccc(O)cc2)oc2cc(O)cc(O)c12,,48.6 µM (active)
CO[Si](CCCNc1ccccc1)(OC)OC,2.83% [at 92.4 µM] (inactive),
CCCCCCCCCCCC[N+](C)(C)CCCCCCCCCCCC,,27.3 µM (active)
C/C=C(\C)C(=O)OCc1ccccc1,1.79% [at 92.4 µM] (inactive),
CCN(C(=O)c1cc(C)cc(OC[C@H](C)Nc2ccncc2)c1)C(C)C,-11.4% (inactive),
O=C(O)c1c(Cl)cccc1Cl,1.02% [at 92.4 µM] (inactive),
CC(C)(C)c1ccc(C(=O)O)cc1,0.56% [at 92.4 µM] (inactive),
Cc1cccc(N(C)C(=S)Oc2ccc3c(c2)C2CCC3C2)c1 (centres undefined),7.95% (inactive),
CCN(C(=O)N(CC)c1ccccc1)c1ccccc1,-15.4% [at 92.4 µM] (inactive),
O=C(Nc1cccc(Cl)c1)OCC#CCCl,,24.3 µM (active)
Oc1cccc2cc3cccc(O)c3c(O)c12,-6.32% [at 92.4 µM] (inactive),
Oc1ccc2cc(SSc3ccc4cc(O)ccc4c3)ccc2c1,,61.2 µM (active) and 48.6 µM (active)
CCCCCOC(=O)CCCC,0.769% [at 92.4 µM] (inactive),
C1CCCC1,-6.02% [at 92.4 µM] (inactive),
CCCC/C=C/CCCCO,4.98% [at 92.4 µM] (inactive),
CCCCCCCC/C=C\CCCCCCCCOCCO,,63.1 µM (active)
C/C=C1/C(=O)C[C@H]2[C@@H]3CCC4=CC(=O)CC[C@]4(C)[C@H]3CC[C@]12C,-9.78% [at 92.4 µM] (inactive),
COc1cccc(N)c1,3.66% [at 92.4 µM] (inactive),
OCCCCCCCCCCCCBr,-22.3% [at 92.4 µM] (inactive),
[Cl][Au]([Cl])[Cl],,4.86 µM (active)
C[n+]1ccn(Cc2ccccc2)c1,18.7% [at 92.4 µM] (inactive),
CSc1cnc(C)cn1,0.342% [at 240 µM] (inactive),
Clc1ccccc1C(c1ccccc1)(c1ccccc1)n1ccnc1,,13.7 µM (active)
CC(C)CCCCCCCCCCCCCCC(=O)O,2.13% [at 92.4 µM] (inactive),
CCC(Cl)C(Cl)C(Cl)CC(Cl)C(Cl)C(C)Cl (centres undefined),6.5% [at 92.4 µM] (inactive),

# Assay: qHTS assay to identify small molecule agonists of the sonic hedgehog signaling (Shh) pathway (AID 1259368; calls by dose curve;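 further: NIH/3T3-derived 3T3Gli1-Luc cells carrying a stable Gli1-driven firefly luciferase reporter; nearly all actives have a fitted effect of over 15% in size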)
# Conditions: NIH/3T3 Gli1-Luc reporter, luciferase, 24 h; series mostly up to 92.4 µM; activity change: at the top concentration
# Procedure, shortened: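 A Gli1 transcriptional response element controlled firefly luciferase in 3T3Gli1-Luc cells. Compounds and a positive control were added 4 hr after plating, and cells were incubated a further 24 hr at 37 C before luminescence detection.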
SMILES,activity change,Potency
O=C(OCC(COC(=O)c1ccccc1)(COC(=O)c1ccccc1)COC(=O)c1ccccc1)c1ccccc1,2.8% (inactive),
Cc1cc(N)c(S(=O)(=O)O)cc1Cl,-1.22% (inactive),
CC(C)(C)c1ccc(C(=O)CCCN2CCC(OC(c3ccccc3)c3ccccc3)CC2)cc1,"-5.33% [at 42.5 µM, active compounds read high] (inactive)",
O=c1cc(-c2ccc(O)cc2)oc2cc(O)cc(O)c12,0.122% (inactive),
CO[Si](CCCNc1ccccc1)(OC)OC,0.317% (inactive),
C=C(C)C(=O)OCC(O)COc1ccc(C(C)(C)c2ccc(OCC(O)COC(=O)C(=C)C)cc2)cc1 (centres undefined),0.704% (inactive),
CCCCCCCCCCCC[N+](C)(C)CCCCCCCCCCCC,-15.3% (inactive),
CCCCCCCC(=O)[O-].CCCCCCCC(=O)[O-].[Zn+2],"0.75% [at 42.5 µM, active compounds read high] (inactive)",
C/C=C(\C)C(=O)OCc1ccccc1,0.049% (inactive),
CCN(C(=O)c1cc(C)cc(OC[C@H](C)Nc2ccncc2)c1)C(C)C,"-4.74% [at 42.5 µM, active compounds read high] (inactive)",
O=C(O)c1c(Cl)cccc1Cl,-0.485% (inactive),
CC(C)(C)c1ccc(C(=O)O)cc1,0.119% (inactive),
Cc1cccc(N(C)C(=S)Oc2ccc3c(c2)C2CCC3C2)c1 (centres undefined),"4.92% [at 42.5 µM, active compounds read high] (inactive)",
CCN(C(=O)N(CC)c1ccccc1)c1ccccc1,-1.92% (inactive),
O=C(Nc1cccc(Cl)c1)OCC#CCCl,-13.7% (inactive),
CN(C)[C@@H]1C(=O)C(C(N)=O)=C(O)[C@@]2(O)C(=O)C3=C(O)c4c(O)cccc4C[C@H]3C[C@@H]12,"-0.673% [at 42.5 µM, active compounds read high] (inactive)",

SMILES,activity change,Potency
Oc1cccc2cc3cccc(O)c3c(O)c12,-0.965% (inactive),
CCCCCOC(=O)CCCC,0.0771% (inactive),
C1CCCC1,-0.228% (inactive),
CCCC/C=C/CCCCO,0.412% (inactive),
CCCCCCCC/C=C\CCCCCCCCOCCO,-15.9% (inactive),
Nc1c(Cl)cc(Cl)cc1Cl,0.0031% (inactive),
C/C=C1/C(=O)C[C@H]2[C@@H]3CCC4=CC(=O)CC[C@]4(C)[C@H]3CC[C@]12C,-2.37% (inactive),
Nc1ccc2cc(S(=O)(=O)O)cc(O)c2c1N=Nc1ccccc1C(F)(F)F,-1.86% (inactive),
COc1cccc(N)c1,4.6% (inactive),
OCCCCCCCCCCCCBr,-0.192% (inactive),
C[n+]1ccn(Cc2ccccc2)c1,-1.71% (inactive),
CSc1cnc(C)cn1,"-0.0797% [at 240 µM, active compounds read high] (inactive)",
Clc1ccccc1C(c1ccccc1)(c1ccccc1)n1ccnc1,,inactive
CC(C)CCCCCCCCCCCCCCC(=O)O,-0.63% (inactive),
CCC(Cl)C(Cl)C(Cl)CC(Cl)C(Cl)C(C)Cl (centres undefined),1.62% (inactive),
